Source: PubChem BioAssay
Compounds with a hit are over-represented: about 3.9% of the library has one in this group of screens.
ALR H2O2 inh = inhibitors of human ALR sulfhydryl oxidase, primary screen, biochemical, H2O2 detection, HRP-luminol luminescence, single point; FAD-linked sulfhydryl oxidase ALR (Homo sapiens), P55789; purified ALR, DTT oxidation; inhibition, % (concentration not given with the values); 290,000 compounds, 3.8% hits;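 active means mean replicate inhibition above about 79%, with every replicate also reaching it, limit read from the data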
NTR1 agonist = agonists of human NTR1, primary screen, imaging, U2OS cells, beta-arrestin-GFP, high content; NTR1-U2OS beta-arrestin-GFP spot imaging, agonist mode; Neurotensin receptor type 1 (Homo sapiens), P30989; activation, % at 20 µM; 330,000 compounds, 0.17% hits;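 active means activation at or above 40% of the spot to cytoplasm intensity ratio, with at least 20 cells analyzed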;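 further: 0% = DMSO without peptide and 100% = 100 nM NTR1 peptide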
Target sequence (P30989 whole entry, looked up): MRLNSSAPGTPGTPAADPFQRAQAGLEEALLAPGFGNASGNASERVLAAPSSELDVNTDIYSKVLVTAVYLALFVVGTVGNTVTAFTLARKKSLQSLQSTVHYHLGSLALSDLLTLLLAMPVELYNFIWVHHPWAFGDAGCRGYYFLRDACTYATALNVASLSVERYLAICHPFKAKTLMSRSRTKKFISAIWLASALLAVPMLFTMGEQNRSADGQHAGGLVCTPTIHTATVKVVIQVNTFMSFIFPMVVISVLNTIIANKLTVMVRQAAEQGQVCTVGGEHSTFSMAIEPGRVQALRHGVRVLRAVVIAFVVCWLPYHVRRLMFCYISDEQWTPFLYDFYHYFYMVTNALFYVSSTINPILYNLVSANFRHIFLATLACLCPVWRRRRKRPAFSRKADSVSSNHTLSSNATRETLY
UBC9 SUMO inh = inhibitors of in vitro SUMOylation cascade, primary screen, biochemical, HTRF, uHTS; SUMO-conjugating enzyme UBC9 (Homo sapiens), P63279; HTRF SUMOylation assay, SAE1/SAE2 + UBC9; inhibition, % at 35 µM; 290,000 compounds, 0.36% hits; in the data active means inhibition above about 50%, passing the limit was not always enough
Target sequence (P63279 whole entry, looked up): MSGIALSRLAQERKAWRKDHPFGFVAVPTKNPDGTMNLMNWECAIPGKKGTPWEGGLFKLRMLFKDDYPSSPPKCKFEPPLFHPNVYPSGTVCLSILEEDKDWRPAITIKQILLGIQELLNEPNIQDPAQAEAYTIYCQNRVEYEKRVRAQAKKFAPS
Cardio protect = cardioprotection against H2O2-induced cell death, primary screen, uHTS, H9c2 cells, ATPLite luminescence; H9c2 cardiomyocytes, H2O2 injury protection, 2 h; protection from H2O2 cell death, % at 20 µM; 360,000 compounds, 0.63% hits;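 active means compounds giving at least 50% protection of heart cells from peroxide-induced death in the single-dose screen, raw or plate-pattern-corrected value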;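 further: 0% = DMSO wells with peroxide and 100% = DMSO wells without peroxide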
Numbers without * were called inactive; ? = inconclusive; nt = no result given.

SMILES | ALR H2O2 inh | NTR1 agonist | UBC9 SUMO inh | Cardio protect
Cc1cn(C2CCCCC2)c(=O)[nH]c1=O | nt | nt | nt | 7.0
CCN(C(=O)COC(=O)CNC(=O)c1ccc2ccccc2c1)c1c(N)n(Cc2ccccc2)c(=O)[nH]c1=O | nt | nt | nt | 11.1
FC(F)(F)c1cnc(NNC(=S)Nc2ccc(Cl)cc2)c(Cl)c1 | 97.9* | 3.7 | -19.9 | -15.3
CCCN1C(=O)C(NC(C)=O)c2ccccc21 (stereo not given) | 11.4 | -0.5 | -3.2 | -3.8
CCOc1ccc(NC(=O)CSc2nccn(-c3ccc4c(c3)OCCO4)c2=O)cc1 | 97.7* | 0.1 | nt | -3.8
COc1ccc(NC2CCCN(C(=O)c3cccc(C(F)(F)F)c3)C2)cc1OC (stereo not given) | ? | -0.2 | -1.0 | -4.5
O=c1cc(-c2ccncc2)oc2c1ccc1ccccc12 | -11.6 | 1.2 | 26.3 | 66.5*
Cn1cnnc1SCC(=O)c1cc2ccccc2o1 | 88.1* | -1.4 | -5.5 | 7.9
C[C@@H]1O[C@@H](OC[C@H]2O[C@@H](Oc3c(-c4ccc(O)c(O)c4)oc4cc(O)cc(O)c4c3=O)[C@H](O)[C@@H](O)[C@@H]2O)[C@H](O)[C@H](O)[C@H]1O | 99.1* | 0.6 | 6.9 | -5.8
O=C1c2ccccc2C(=O)c2c(Nc3ccc(CCO)cc3)ccc(O)c21 | -1.0 | 10.9 | -6.5 | -0.5
CC(=O)Nc1ccc(S(=O)(=O)N(C)c2ccccc2)cc1 | 0.7 | -0.1 | -6.0 | 4.7
CCc1nc2ccc(C(=O)Nc3cccc(OCC(=O)N(C)C)c3)cn2c1N(C)Cc1cc2ccccc2s1 | nt | nt | nt | 54.2*
Cc1cc(C)c(NC(=O)COC(=O)c2c(C)noc2C)c(Cl)c1 | -7.6 | -0.7 | nt | -2.7
CN(CC(=O)NC1CC1)S(=O)(=O)c1ccc(F)cc1 | -3.5 | -0.7 | -0.7 | 1.7
Cn1c(N)c(C(C[N+](=O)[O-])c2c(F)cccc2Cl)c(=O)n(C)c1=O (stereo not given) | nt | 1.1 | -7.1 | 0.9
COC(=O)CSc1cnc2ccccc2n1 | -0.4 | 2.3 | 1.1 | -3.1
COc1ccc(C(=O)NC(=S)SCC(=O)O)cc1 | nt | 0.8 | 14.1 | 1.2
O=C1NC(=O)C2C1C(c1cccs1)NN2Cc1ccccc1 (stereo not given) | 97.9* | 0.4 | 4.4 | -0.5
CC1Nc2ncnc(N3CCN(c4ccccc4)CC3)c2N(Cc2ccccc2)C1=O (stereo not given) | 24.1 | 1.3 | nt | 31.5
CCOc1ccc(CCNC(=O)CS(=O)(=O)Cc2nc(-c3ccccc3F)oc2C)cc1 | -3.1 | 2.5 | 17.7 | -4.8
COc1cc(C2N=C(c3ccccc3)NO2)cc(Br)c1O (stereo not given) | 98.1* | -0.7 | 0.8 | 3.0
Cc1nn(CCc2n[nH]c(=S)n2-c2cccc(Cl)c2)c(C)c1[N+](=O)[O-] | 44.2 | 0.7 | 9.6 | 12.2
CC(Oc1ccccc1)C(=O)Nc1nc(-c2ccccn2)cs1 (stereo not given) | nt | 2.5 | nt | 51.6*
O=C(Nc1cccnc1)c1sc(Nc2ccccc2)nc1-c1ccccc1 | -2.2 | 1.9 | 2.2 | 65.3*
O=C(CSc1nc(-c2ccccc2)cc(=O)[nH]1)Nc1ccccn1 | -5.7 | 0.8 | 11.8 | 20.4
SMILES | ALR H2O2 inh | NTR1 agonist | UBC9 SUMO inh | Cardio protect
CC1=NN(c2ccccc2)C(=O)C1 | -11.3 | -1.1 | 94.1 | 1.2
Cc1cccc(C(=O)NC(C(=O)Nc2nc(-c3ccccn3)cs2)C(C)C)c1 (stereo not given) | -21.5 | -0.9 | -50.0 | 65.6*
Cc1ccc(C2=NC3(CCCC3)N=C2SCC(=O)Nc2ccc3c(c2)OCCO3)cc1 | 98.9* | 1.9 | -8.8 | 9.7
COc1ccc(C(=O)N/N=C/C2CC=CCC2)cc1OC (stereo not given) | 92.7* | 0.7 | -11.8 | 6.3
Nc1ccc(Cl)cc1C(=O)c1ccc[nH]1 | nt | nt | nt | -7.9
Cc1ccccc1NC(=O)Cc1nc(CCl)cs1 | 91.8* | 4.2 | -4.3 | 9.3
C/C(=N\NC(=O)c1csc2ccccc12)c1ccc(O)cc1 | 99.5* | -1.7 | 12.8 | 2.4
O=C(CN1C(=O)C2CC=CCC2C1=O)Nc1ccccc1N1CCCC1 (stereo not given) | ? | -1.1 | nt | -0.9
Clc1cnc(N/N=C/c2cccs2)c(Cl)c1 | 86.1* | -0.6 | -3.6 | -4.9
O=c1c(O[C@@H]2O[C@H](CO)[C@@H](O)[C@H](O)[C@H]2O)c(-c2ccc(O)c(O)c2)oc2cc(O)cc(O)c12 | nt | -1.2 | 5.7 | nt
CC(=O)c1cccc(OC(=O)c2ccccc2)c1 | nt | nt | nt | 0.8
CC(=O)Nc1ccc(/C=N\NC(=O)CNS(=O)(=O)c2ccc([N+](=O)[O-])cc2)cc1 | -18.3 | -0.1 | 0.9 | 11.8
O=CNc1cc(-c2ccc(C(=O)NC3CC3)cc2)cn2c(-c3ccc(F)c(Cl)c3)cnc12 | nt | nt | nt | 59.9*
COc1ccc(N2CCN(C(=O)C3(C)CC3(Cl)Cl)CC2)cc1 (stereo not given) | 99.2* | 1.9 | -7.8 | 3.6
COc1ccc(CCNC(=O)CS(=O)(=O)Cc2nc(-c3ccccc3Cl)oc2C)cc1OC | 66.4 | -2.7 | -1.2 | 14.3
Cc1cc(NS(=O)(=O)c2ccccc2)c([N+](=O)[O-])cc1C | -39.7 | 0.5 | 2.5 | 2.5
O=C(CSc1nc(O)cc(=O)n1-c1ccc(Cl)c(Cl)c1)Nc1ccc(Cl)cc1Cl | 98.4* | 0.7 | 10.2 | -4.9
CC(=O)Oc1ccc2c(=O)c(Oc3ccccc3)coc2c1OC(C)=O | 99.3* | -0.2 | -18.1 | 37.8
Cc1nc2ccccc2n1CC(=O)c1ccc(O)c(O)c1 | 98.3* | 2.6 | nt | 11.9
Cc1ccc2sc(-c3ccc(NC(=O)c4cc(-n5cnnc5)ccc4Cl)cc3)nc2c1 | 30.6 | 4.6 | 22.7 | -8.0
COc1ccccc1NC(=O)C(C)OC(=O)Cn1cnc2c1c(=O)n(C)c(=O)n2C (stereo not given) | 2.5 | -0.3 | nt | 0.2
CCOC(=O)/C(=N/Nc1ccccc1)N1CCCc2ccccc21 | 93.5* | 0.3 | 18.1 | -2.2
C/C(=N\NC(=O)CSc1nc2ccccc2o1)c1ccc(O)cc1 | 99.1* | -0.6 | 11.0 | -3.4
Cc1ccc(CSCc2ccc(C(=O)NC3CC3)o2)cc1 | -10.0 | 0.8 | nt | -8.7
CCN1C(=O)[C@H]2[C@@H](c3ccc(-c4ccccc4)c(OC)c3)N[C@@](Cc3ccccc3)(C(=O)OC)[C@H]2C1=O | 6.3 | 0.1 | nt | 19.0
SMILES | ALR H2O2 inh | NTR1 agonist | UBC9 SUMO inh | Cardio protect
COc1ccccc1OCC(=O)Nn1c(=S)[nH]c2ncccc2c1=O | 90.5* | -0.3 | -4.9 | 5.5
Cc1ccccc1N=Cc1cccc(O)c1O | -87.3 | 8.6 | 58.1 | 57.9*
Cc1ccc(S(=O)(=O)CCc2nnc(N)s2)cc1C | -5.0 | 0.5 | 8.4 | 0.7
Cc1ccc(CCNC(=O)CS(=O)Cc2nc(-c3ccccc3F)oc2C)cc1 (stereo not given) | 98.8* | 0.2 | -1.5 | -2.0
CN(C)CCCNC(=O)c1ccccc1Oc1ccccc1 | -1.5 | -0.6 | -3.4 | 4.8
CCOC(=O)C1(S(=O)(=O)c2ccc(Cl)cc2)CCN(Cc2ccc(Cl)cc2)CC1 | 15.5 | 3.8 | -16.7 | -9.3
COc1ccc(-c2nnn(-c3ccc(Cl)cc3Cl)c2N)cc1 | 6.6 | 0.1 | 3.4 | -2.0
CS(=O)(=O)c1ccc(C(=O)OCC(=O)NC23CC4CC(CC(C4)C2)C3)cc1[N+](=O)[O-] | 8.9 | 68.2* | 13.2 | -19.7
